In PubChem BioAssay (NCATS) one finds outcome and AC50 data, which are given here for 32 molecules.

For some assays here: Potency and affinity values are given separately. Some compounds were tested as several samples or in several runs, with calls that do not always agree. The source made the active and inactive calls. A call without a number means that no potency is given here. The rule behind the calls is not given here.

For the first assay the following is noted: Ebola virus entry assay, reporter ratio channel; AC50: Channel type: primary unless noted; outcome: Channel type: primary unless noted.
For `NCCCC(O)(P(=O)(O)O)P(=O)(O)O`, the outcome was “inactive [Channel type: confirmation]”. For `COc1cc2c(cc1OC)C(=O)C(CC1CCN(Cc3ccccc3)CC1)C2` (stereo not drawn), the AC50 (as a rule, the midpoint of the concentration-response curve, whichever way the signal moves) is 22.4 µM (active). On the same count and under the same terms, under `CCCCCCC[N+](CC)(CC)CCCCc1ccc(Cl)cc1` stands 39.8 µM (active); under `CN1CCN(C(c2ccccc2)c2ccccc2)CC1`, 22.4 µM (active).

Take `CC(C)OC(=O)C(C)(C)Oc1ccc(C(=O)c2ccc(Cl)cc2)cc1`: the result was inactive. Regarding `CCN(CC)CCOC(=O)C1(C2CCCCC2)CCCCC1`, the AC50 is 10 µM (active).

`Cc1ccsc1C(=CCCN1CCC[C@@H](C(=O)O)C1)c1sccc1C`: the AC50 was 20 µM (active). The same measure, in the same setting: for `C[C@@H](O)[C@H]1C(=O)N2C(C(=O)O)=C(S[C@@H]3CN[C@H](CNS(N)(=O)=O)C3)[C@H](C)[C@H]12` the value was 25.1 µM (active). `Cc1ccc(NC(=O)c2ccc(CN3CCN(C)CC3)cc2)cc1Nc1nccc(-c2cccnc2)n1`: the AC50 was 12.6 µM (active). Regarding `CC[C@]1(O)C[C@H]2CN(CCc3c([nH]c4ccccc34)[C@@](C(=O)OC)(c3cc4c(cc3OC)N(C=O)[C@H]3[C@@](O)(C(=O)OC)[C@H](OC(C)=O)[C@]5(CC)C=CCN6CC[C@]43[C@@H]65)C2)C1`, the outcome was “inactive [Channel type: confirmation]”.

Regarding `CCCCC(CC)CN=C(N)NC(N)=NCCCCCCN=C(N)NC(N)=NCC(CC)CCCC` (stereo not drawn), the result was inactive. `O=C1c2cccc3c2[C@H](CCC3)CN1[C@@H]1CN2CCC1CC2`: the AC50 was 28.2 µM (active). On to `NC(=Nc1ccccc1)Nc1ccccc1`, for which the AC50 was 31.6 µM (active) and the result was inactive. For `CN(C)CCC=C1c2ccccc2CCc2ccccc21`, the AC50 was 7.94 µM (active). Consider `Cc1ccccc1C(=O)Nc1ccc(C(=O)N2CCCC(O)c3cc(Cl)ccc32)c(C)c1` (stereo not drawn), for which the AC50 was 25.1 µM (active). Same read-out and setting: under `OC1(c2ccc(Cl)c(C(F)(F)F)c2)CCN(CCCC(c2ccc(F)cc2)c2ccc(F)cc2)CC1` stands 2.82 µM (active); under `CCC(COC(=O)c1cc(OC)c(OC)c(OC)c1)(c1ccccc1)N(C)C` (stereo not drawn), 17.8 µM (active). Same read-out and setting: under `Cc1cccc(C)c1NC(=O)CN1CCN(CCCC(c2ccc(F)cc2)c2ccc(F)cc2)CC1` stands 3.16 µM (active); under `O=C(CCCN1CCC(O)(c2ccc(Cl)cc2)CC1)c1ccc(F)cc1`, 10 µM (active).

As to `O=c1oc2ccccc2c(O)c1C(CC(O)c1ccc(-c2ccc(Br)cc2)cc1)c1ccccc1` (stereo not drawn), the result was inactive.

With `COCCCOc1cc(C[C@@H](C[C@H](N)[C@@H](O)C[C@H](C(=O)NCC(C)(C)C(N)=O)C(C)C)C(C)C)ccc1OC`, the result was inactive.

Turning to `COc1cc2c(c(OC)c1OC)-c1ccc(OC)c(=O)cc1[C@@H](NC(C)=O)CC2`, the outcome is “inactive [Channel type: confirmation]”.

The conditions of a further assay: Ebola virus entry assay, blue channel (ratio component).
`O=C1NCN(c2ccccc2)C12CCN(CC1COc3ccccc3O1)CC2` (stereo not drawn): the result was inactive. On to `CC(=O)O[C@]1(C(C)=O)CC[C@H]2[C@@H]3C=C(Cl)C4=CC(=O)[C@@H]5C[C@@H]5[C@]4(C)[C@H]3CC[C@@]21C`, for which the result was inactive. Same read-out and setting: for `CCC1(C2=NCCN2)Cc2ccccc2O1` (stereo not drawn) the value was “inactive”; for `CN1C(=S)CN=C(c2ccccc2)c2cc(Cl)ccc21`, “inactive”; for `CCCNCC(O)COc1ccccc1C(=O)CCc1ccccc1` (stereo not drawn), “inactive”. On to `CN1CC[C@H](c2c(O)cc(O)c3c(=O)cc(-c4ccccc4Cl)oc23)[C@H](O)C1`, for which the result was inactive. Still for that read-out and setting: under `COC(=O)Nc1nc2ccc(C(=O)c3ccccc3)cc2[nH]1` stands “inactive”; under `NCCCC(O)(P(=O)(O)O)P(=O)(O)O`, “inactive”. For `CC(C)OC(=O)C(C)(C)Oc1ccc(C(=O)c2ccc(Cl)cc2)cc1`, the outcome was inactive. On the same count and under the same terms, for `C[C@@H](O)[C@H]1C(=O)N2C(C(=O)O)=C(S[C@@H]3CN[C@H](CNS(N)(=O)=O)C3)[C@H](C)[C@H]12` the value was “inactive”.

`CC[C@]1(O)C[C@H]2CN(CCc3c([nH]c4ccccc34)[C@@](C(=O)OC)(c3cc4c(cc3OC)N(C=O)[C@H]3[C@@](O)(C(=O)OC)[C@H](OC(C)=O)[C@]5(CC)C=CCN6CC[C@]43[C@@H]65)C2)C1`: the outcome was inactive. The same measure, in the same setting: for `CCC(COC(=O)c1cc(OC)c(OC)c(OC)c1)(c1ccccc1)N(C)C` (stereo not drawn) the value was “inactive”; for `C[C@]12CC[C@@H]3c4ccc(O)cc4C[C@@H](CCCCCCCCCS(=O)CCCC(F)(F)C(F)(F)F)[C@H]3[C@@H]1CC[C@@H]2O` (stereo partly drawn), “inactive”.

In the case of `O=c1oc2ccccc2c(O)c1C(CC(O)c1ccc(-c2ccc(Br)cc2)cc1)c1ccccc1` (stereo not drawn), the result was inactive. `COCCCOc1cc(C[C@@H](C[C@H](N)[C@@H](O)C[C@H](C(=O)NCC(C)(C)C(N)=O)C(C)C)C(C)C)ccc1OC`: the outcome was inactive. The same measure, in the same setting: for `COc1cc2c(c(OC)c1OC)-c1ccc(OC)c(=O)cc1[C@@H](NC(C)=O)CC2` the value was “inactive”.

The conditions of a further assay: Ebola virus entry reporter assay, green channel fluorescence. In general terms: Reporter assays use an easily measured gene product as a stand-in for the process of interest.
As to `COc1cc2ncnc(Nc3ccc(F)c(Cl)c3)c2cc1OCCCN1CCOCC1`, the molecule was called inactive. Same read-out and setting: under `CN1CCN(C2=Nc3cc(Cl)ccc3Nc3ccccc32)CC1` stands “inactive”. Turning to `COc1cc2c(cc1OC)C(=O)C(CC1CCN(Cc3ccccc3)CC1)C2` (stereo not drawn), the molecule was called inactive.

`CN1CCN(C(c2ccccc2)c2ccccc2)CC1`: the outcome was inactive. On the same count and under the same terms, for `CC(C)OC(=O)C(C)(C)Oc1ccc(C(=O)c2ccc(Cl)cc2)cc1` the value was “inactive”; for `CCN(CC)CCOC(=O)C1(C2CCCCC2)CCCCC1`, “inactive”. Regarding `Cc1ccsc1C(=CCCN1CCC[C@@H](C(=O)O)C1)c1sccc1C`, the outcome was inactive.

With `C[C@@H](O)[C@H]1C(=O)N2C(C(=O)O)=C(S[C@@H]3CN[C@H](CNS(N)(=O)=O)C3)[C@H](C)[C@H]12`, the call was inactive. Regarding `Cc1ccc(NC(=O)c2ccc(CN3CCN(C)CC3)cc2)cc1Nc1nccc(-c2cccnc2)n1`, the result was inactive.

As to `O=C1c2cccc3c2[C@H](CCC3)CN1[C@@H]1CN2CCC1CC2`, the call was inactive.

Consider `CN(C)CCC=C1c2ccccc2CCc2ccccc21`, for which the call was inactive. Turning to `Cc1ccccc1C(=O)Nc1ccc(C(=O)N2CCCC(O)c3cc(Cl)ccc32)c(C)c1` (stereo not drawn), the molecule was called inactive.

With `CCC(COC(=O)c1cc(OC)c(OC)c(OC)c1)(c1ccccc1)N(C)C` (stereo not drawn), the molecule was called inactive. The same measure, in the same setting: for `COCCCOc1cc(C[C@@H](C[C@H](N)[C@@H](O)C[C@H](C(=O)NCC(C)(C)C(N)=O)C(C)C)C(C)C)ccc1OC` the value was “inactive”.
